# Results: PubChem BioAssay AID1508600 (Functional Genomics Laboratory (NCATS/FGL), 2020)
# About 3,700 (7%) of roughly 53,000 sequences were called active. This excerpt belongs to a sample that is enriched for actives. Unmarked numbers belong to inactive results.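 The calls were made as follows: active = gene knockdowns whose robust z-score for IL-1 alpha signal is at least 2 or at most -2, so actives lie on both sides; inactive = the rest.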
# Assay: Components of the Cytosolic LPS Sensing Pathway: Gene Identification via Genome-wide siRNA Screen
# Conditions: RAW264.7 macrophages, IL-1a HTRF, actives lie on both sides, screened at 100 nM (by protocol), cells primed 5 h with Pam3CSK4 first
# Text: Non-canonical inflammasome activation by cytosolic LPS is a critical component of the host response to Gram-negative bacterial infection, however we lack a comprehensive understanding of the cellular processes that control this pathway. Here we describe a genome-wide siRNA screen to identify genes regulating the mouse macrophage IL-1 alpha response to cytosolic LPS.
# RAW264.7 cells were maintained in complete DMEM media, comprising DMEM with 4.5 g/L glucose, 10% FBS (Gemini Bio-Products, West Sacramento, CA), 2 mM Glutamine (Lonza) and 20 mM HEPES (Lonza), hereafter complete DMEM.
# The RNAi screen was conducted in 384-well format using the Ambion Silencer Mouse Genome siRNA Library (#4391425), which consists of three unique, nonoverlapping, nonpooled siRNAs for each of 17,000 gene targets. siRNA reagents ([…]) were stamped into 384-well white flat-bottom microplates (Corning, 3570) using a Velocity11 VPrep liquid handling system (Agilent) integrated into a BioCel robotic platform (Agilent) in columns 1-22, leaving columns 23-24 empty for negative (Ambion, Negative control #1) and positive (mouse Casp4) controls, respectively. The median value of each plate's negative control column was used to normalize sample wells, and the positive control was used to assess transfection efficiency and assay performance.
# Lipofectamine RNAiMAX Transfection Reagent ([…]; Invitrogen) was added in […] serum-free, antibiotic-free media to plate wells using a Thermo Scientific Matrix WellMate and Microplate Stacker. Plates were incubated for 45 min at room temperature to allow for the sufficient formation of siRNA-lipid complexes. Cells were seeded at a density of 1x10^4 cells per well in 20 microL media containing 20% (vol/vol) FBS without antibiotics. The final concentration of siRNA in each well was 100 nM. Cells were cultured for 48h at 37 degrees C in 5% CO2 before addition of […] of TLR ligand Pam3CSK4 for 5 hours. The medium was then removed, replaced with […] growth media and cell were transfected with […] of LipidA and TransIT-TKO (Mirus) for 24 hour. At the end of the LipidA treatment, […] of supernatant was transferred to a 384 Greiner Bio-one non-binding low volume plate and […] of IL-1a HTRF reagent (Cisbio, 62MIL1APEH) was added and incubated at room temperature overnight. The plates were read on an EnVision plate reader (PerkinElmer). Cell viability was measured by adding 20ul Cell Titer Glo to the original plate and running a luminescence read on the EnVision. The quantified IL-1a signal for each siRNA gene-targeted well was divided by the median of the negative control wells and multiplied by 100 to achieve a negative control normalized value for each well/siRNA. This normalized value was then used to generate a robust z-score by first taking the log of each value and then by subtracting the median and dividing by the […].
row,Sequence,z-score
1,GCAUGAUGGUGCGCUUAAGTT against Ngdn,-0.187
2,GGUCAUGGUCUGAGAUUCUTT against Txnl4a,-2.34 (active)
3,GGAGAGAGAUUUUCAAUAUTT against Gtdc1,-0.41
4,GGACUUAGUACCUGAUAACTT against Rtraf,0.838
5,CGGAACCUUAUUUAAAACUTT against Sirt5,0.732
6,GGGCAAACCUUCUAAACUATT against Ttpa,0.505
7,CCAAGGGAAGAUUCAAAUUTT against Abcc8,2.29 (active)
8,CCCAUGGUCACUUAUAUAUTT against Jarid2,0.109
9,CCGCCAGGGAAACAAAUACTT against Zfp414,-1.21
10,GGACGAGGAGUACGAGCAATT against Nfkbia,2.6 (active)
11,GGACAAAGUUGUUCCUUCUTT against Zfp13,-2.62 (active)
12,GCUUGUCUCACACAGCUCUTT against Olfr401,-3.11 (active)
13,GGACACAAAUGACAUCAACTT against Sirpa,2.13 (active)
14,CCAGUGACAUUCAAUACCUTT against Lrif1,-1.52
15,GGUGUUAAGUCACAAAAUGTT against Meis2,1.59
16,GGAGAUGAUGAUUUACAAATT against Spred1,0.723
17,GGUAUUUAGAAACAUCAGUTT against Wls,-2.16 (active)
18,GGUGAAACCUGUCAUUCACTT against Dcdc2a,-0.405
19,GCCUCUGAUGUAAACAGGATT against Nr2c2ap,0.883
20,GGCAAGCUGAAGAUGAACATT against Ntn1,-1.14
21,GGAGAAGUUCCCUAACAUGTT against Ppan,-1
22,CCAUCACGGAUAAUCAUCGTT against 4931417E11Rik,-1.65

row,Sequence,z-score
1,GCCACUUUAGUAUGGAAUGTT against Nxt1,0.822
2,GGACAAAACGUGCAAUAUGTT against Pkdcc,-0.188
3,GCUAGUCUACCCAAGUGACTT against Dennd6b,4.35 (active)
4,GGAUCAGAACUUAUCUGUGTT against Utp23,0.383
5,GGAUGACAUUUCAGUGUGGTT against Matn4,0.561
6,GGAACAGACAGAGAACACATT against Tgm6,2.54 (active)
7,GAGCUCUGCAUUUGGUUAGTT against Fam98b,0.0904
8,CCUCAUAAAUUCACUCUCCTT against Bpifa2,0.984
9,GCGAUUGAGAGGCUACACUTT against Pigb,0.402
10,GGCAACUGACUAUUUAUUATT against Kcnk13,0.558
11,GAUGAUCUUUUGGAUGAACTT against Spem2,-0.51
12,GGCGAUGUGAAAAUCUUAATT against Xpnpep2,3.65 (active)
13,CCUGAAGUGGAGAUUCAACTT against Kcnj6,-1.27
14,GGAAAACAAGAAAGAUGAATT against Snupn,-1.05
15,GCCUCUUAGUAGAGACAGUTT against Naa80,-0.725
16,CCAUCUCUUACUAUCCAUGTT against Cmbl,-1.03
17,GGUACUUUGGAAAGAAGAGTT against Yeats4,-1.27
18,GGAGCAGCAGAAGAUCCUUTT against Olfr47,2.52 (active)
19,GGUAGAGGAUGCGAUGCUGTT against Msi2,4.61 (active)
20,CCCAAGCAAUUACAGUACUTT against Olfr263,-0.543
21,GGAAGAACUUGACCCAGAGTT against Pex16,1.31
22,CCUACCAUACCAUGAGCAGTT against Pou4f3,1.52

row,Sequence,z-score
1,GCUGCUAUGACCUAUGGCATT against Sptlc2,-0.543
2,GGAGUCCUCUAAUGUAAAUTT against Elovl4,0.0471
3,GGUGAUGCCUGUGAAGACATT against Il3ra,2.04 (active)
4,CCUAAACUCACUCUUGUGUTT against Chrna6,-0.000677
5,ACACCUGCCUGCAUCUACUTT against Tcp10a,1.5
6,CCAGUUAAGCCAAACUAUGTT against Wdr5,-2.21 (active)
7,GUUGAUGGAAACCAUGGAATT against Phf11d,-0.504
8,GCUAUUUUGGGACGAGUCATT against Col13a1,-0.7
9,GGAAUAUCACCAAACCAAATT against 2310057J18Rik,-1.08
10,GGAUAUUAUGUCUUUGCUATT against Ints2,0.499
11,GGUCACUCGGUUCACAAAATT against Bid,-0.731
12,GGGAGUAAAGAAAAUGUUATT against Atxn2,-0.112
13,GGGUCAGAUUUUCAAUGUCTT against Bmpr1b,0.8
14,GCCUUAACUAUAGUCCAGATT against Scn7a,-0.928
15,GGAAACAAGAUUACAUCAATT against Adamts2,2.04 (active)
16,GCGAGUUUAAUGUUUAUGCTT against Pdgfra,-1.29
17,GGAUCCAACAAAUGUUAUUTT against Ccdc92,2.06 (active)
18,GGCUCACAAGGAAGAGAUCTT against Cstad,-0.29
19,GGACAAUAUCAGAAAGAGUTT against Purg,1.13
20,GGCAAUAAUCUUAGAGGUUTT against 9530068E07Rik,0.499
21,GGAUAACAGUAAAUGGCUUTT against Zkscan8,0.152
22,GGAAAAGGAAUUCUCCAGATT against Atrip,0.624

row,Sequence,z-score
1,GGUUCUGAAAGAGUGUUAGTT against Htatsf1,-1.58
2,GGUCAGUGACAUUAUCAAUTT against Vmn1r237,1.84
3,GGCUAAAUUCUACUUGAUATT against Ppfibp1,-1.89
4,GCGAUCAGCAAGCUAAGCCTT against Mettl2,0.117
5,GCAUUGGAACCAUGUGCUGTT against Prss46,-1.59
6,GGCUUCAAAACAUUUUCAGTT against Kansl1l,2.81 (active)
7,GGCUGGACAGGAUUAUCCATT against Tmem185b,-0.904
8,GCAGCUCCUUUAUACCCACTT against Mxra7,-1.25
9,GGCAAUCCCAUAGAGGCUGTT against Mief2,-2.64 (active)
10,CCAAAAGCAUAUCAGUCGGTT against Olfr1122,1.48
11,GGAAGGACUAUUUUCUUUCTT against Trak1,1.5
12,GCUUACUUCCAAGGUCUACTT against Ptch2,0.905
13,GGUCAUUCUUAAUUGUUCATT against Kpna6,0.939
14,GGGACCAGAUAGAAAUUAUTT against Arhgef25,0.414
15,CCAGAUUAUGACAAAGCGUTT against Glyat,-0.0538
16,GCAGUCCUCGUCCUCAAAGTT against Btbd10,2.16 (active)
17,GCCCUACACCUGUAUUACATT against Tas1r3,-0.964
18,GGCGAAUUGUAUUUGAAAGTT against Lactb,0.686
19,CGGAUGCGACAAAAAUCACTT against Il4,1.77
20,GGCAACAUCACUGAGUAUCTT against Glg1,0.57
21,GGACUGAUUGAUAAAGUCATT against Srp54a,-0.458
22,GGCUUUCCGCGCUAUUGAUTT against Pcmtd2,-0.027

row,Sequence,z-score
1,ACAUUUAUCACGACCCUUCTT against Olfr777,1.3
2,GCGACCAGGACCGCGUCAATT against Sox3,-1.07
3,CCAGUAUUUGAGAAUUCUGTT against Gm4788,-0.763
4,CCUCACAAAUAUACAGUUCTT against Pira2,0.519
5,GGUCUCAAUAAACUUCAGGTT against Mfap4,0.926
6,GGAAGCAUUGAAGAUAAGATT against Topbp1,-0.273
7,CGAGGACAAAAAUACCGACTT against Supt6,-1.51
8,GGAGGGUCGGCUUAUAAUUTT against Adam6b,2.16 (active)
9,CCCAGUUAUCCUGAAAAGUTT against Ears2,0.526
10,GGAAUGCUACAACUCAAAATT against Ptk2,-0.861
11,GCAUGACAGGAAACUCUCUTT against Olfr1308,-0.825
12,GGUCUAUGAGAUGUUUUCUTT against Cyp2a4,2.78 (active)
13,GGACUGAGGAGAGCAAUAUTT against Cts6,-1.29
14,GGGCACCUAGUUUCCAUGATT against Cox7b,-0.385
15,GGACAAGAUGAUCUGCCUATT against Lrrc8a,0.722
16,GGAUCGUGAGCUUCUAUUATT against Gask1a,0.434
17,GCAGCCUUGUUUCAGUUCUTT against Fam43a,0.765
18,CCAAGGGUUAAGUCUUCAUTT against Zranb1,0.738
19,GCAUUUCGCCUCUUUCAUATT against Elac1,-0.405
20,CCUUCUCAUAGUGAAAGUATT against Zkscan5,1.05
